# Experimental data from PubChem BioAssay (NCATS).
# Inconclusive results are not listed. The source made the active and inactive calls. Unless noted, calls follow the shape of the dose curve; as a rule, active = well fitted curve in the direction sought with a large enough effect; inconclusive = small, poorly fitted or top-dose-only effect, or another doubt; inactive = no such curve, though single readings can be large; an effect the other way counts as inactive or inconclusive.
# Key:
# [1] = molecular target: N-terminal Xaa-Pro-Lys N-methyltransferase 1 (Homo sapiens) (UniProt Q9BV86); test: Confirmatory qHTS for Inhibitors of N-terminal methyltransferase 1 (NTMT1): MTaseGlo Assay (AID 1645874); also: nearly all actives have a fitted effect of over 65% in size; also: potency is read from the fitted curve at half-maximal effect;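 as to activity change, negative = inhibition: luminescence from SAH made as NTMT1 methylates SPKRIA peptide using SAM; 0% = DMSO control and -100% = no-enzyme control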
# Chain of N-terminal Xaa-Pro-Lys N-methyltransferase 1 (Homo sapiens) (Q9BV86 whole entry, looked up): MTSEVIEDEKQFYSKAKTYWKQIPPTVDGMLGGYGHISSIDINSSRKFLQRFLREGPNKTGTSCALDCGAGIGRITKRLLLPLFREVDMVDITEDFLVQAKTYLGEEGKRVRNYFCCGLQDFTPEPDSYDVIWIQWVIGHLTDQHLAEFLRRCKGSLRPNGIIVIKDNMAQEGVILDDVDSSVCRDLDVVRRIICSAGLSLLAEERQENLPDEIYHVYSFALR
# Summary of the method: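 Inhibition was derived from luminescence after SAH-to-ATP conversion, scaled between no-enzyme and DMSO wells, then fitted by 4-parameter Hill. Conditions: 125 nM NTMT1, 100 uM SAM, 1 uM SPKRIA, 30 min RT.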
# [2] = molecular target: Glutathione peroxidase 1 (Homo sapiens) (UniProt P07203); test: Primary qHTS Assay for Inhibitors of Recombinant Selenoprotein Glutathione Peroxidase 1 (GPX1) (AID 1845191); also: nearly all actives have a fitted effect of over 65% in size
# Chain of Glutathione peroxidase 1 (Homo sapiens) (P07203 whole entry, looked up): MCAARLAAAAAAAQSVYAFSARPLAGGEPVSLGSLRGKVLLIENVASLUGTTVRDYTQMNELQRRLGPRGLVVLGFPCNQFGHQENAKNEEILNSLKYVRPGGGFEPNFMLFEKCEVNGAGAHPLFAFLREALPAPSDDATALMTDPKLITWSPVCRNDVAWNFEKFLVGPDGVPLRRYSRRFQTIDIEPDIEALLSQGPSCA
# Summary of the method: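 NADPH consumption tracked by fluorescence at 340/450 nm between t=0 and t=15 min, room temperature. Final mix: 10 nM GPX1, 100 nM glutathione reductase, 1 mM GSH, 0.5 mM NADPH, 0.5 mM cumene hydroperoxide, 0.01% BSA; 30 min compound–enzyme preincubation.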
# [3] = Primary qHTS for inhibitors of nuclear receptor binding SET domain protein 2 (NSD2) in an isogenic RCH-ACV NSD2 p.E1099K mutant (9B) (AID 1645876); also: nearly all actives have a fitted effect of over 70% in size; also: potency is read from the fitted curve at half-maximal effect
# [4] = Primary qHTS for inhibitors of nuclear receptor binding SET domain protein 2 (NSD2) in an RCH-ACV wild type WT cells (2C) (AID 1645877); also: nearly all actives have a fitted effect of over 70% in size; also: potency is read from the fitted curve at half-maximal effect
# [5] = qHTS for Inhibitors of Ubiquitin-specific Protease USP2a Using CHOP2 as the Reporter: K633 Counterscreen (AID 652168); also: % of control where 0% means no effect
# Summary of the method: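 Detection-system control: fluorescence of K48-linked DiUb-4IQF substrate (100 nM as added) tracked over time, Ex 525/Em 598, with pinned compounds and no enzyme, in pH 8 Tris buffer containing beta-mercaptoethanol and 0.05% Chaps.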
# [6] = molecular target: Ubiquitin carboxyl-terminal hydrolase 2 (Homo sapiens) (UniProt O75604); test: qHTS for Inhibitors of Ubiquitin-specific Protease USP2a Using CHOP2 as the Reporter: K484 Substrate (AID 652173); conditions: USP2 cleavage of DiUb K48 IQF substrate, fluorescence;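 also: cleavage of internally quenched K48 di-ubiquitin substrate measured as rising fluorescence over time; potency is read from the fitted curve at half-maximal effect; nearly all actives have a fitted effect of over 70% in size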
# Chain of Ubiquitin carboxyl-terminal hydrolase 2 (Homo sapiens) (O75604 whole entry, looked up): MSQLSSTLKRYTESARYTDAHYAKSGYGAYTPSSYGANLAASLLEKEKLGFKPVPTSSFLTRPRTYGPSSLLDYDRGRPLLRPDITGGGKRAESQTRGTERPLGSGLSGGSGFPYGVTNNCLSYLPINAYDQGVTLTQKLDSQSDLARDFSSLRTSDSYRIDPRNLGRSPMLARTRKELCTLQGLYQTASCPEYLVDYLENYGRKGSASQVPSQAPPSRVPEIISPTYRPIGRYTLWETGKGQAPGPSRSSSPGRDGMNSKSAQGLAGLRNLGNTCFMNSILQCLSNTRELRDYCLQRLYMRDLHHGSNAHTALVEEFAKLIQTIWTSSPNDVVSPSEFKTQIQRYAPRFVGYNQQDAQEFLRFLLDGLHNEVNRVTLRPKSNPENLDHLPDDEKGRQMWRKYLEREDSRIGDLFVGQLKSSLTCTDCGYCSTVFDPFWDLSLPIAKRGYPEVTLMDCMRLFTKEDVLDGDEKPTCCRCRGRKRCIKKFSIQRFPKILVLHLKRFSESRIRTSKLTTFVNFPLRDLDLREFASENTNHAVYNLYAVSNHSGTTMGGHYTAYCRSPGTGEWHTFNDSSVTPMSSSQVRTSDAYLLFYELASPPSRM
# Summary of the method: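 Kinetic fluorescence (Ex 525/Em 598) tracked cleavage of an internally quenched K48 di-ubiquitin substrate, added as a 100 nM solution. The enzyme was added as a 5 nM USP2 solution before compound pinning, with no-enzyme controls. Buffer: Tris pH 8, beta-mercaptoethanol, CHAPS.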
# [7] = molecular target: Phospholipid hydroperoxide glutathione peroxidase GPX4 (Homo sapiens) (UniProt P36969); test: Primary qHTS Assay for Inhibitors of Recombinant Selenoprotein Glutathione Peroxidase 4 (GPX4) (AID 1845192); also: nearly all actives have a fitted effect of over 65% in size; also: potency is read from the fitted curve at half-maximal effect; as to activity change, negative = inhibition: % is scaled to controls: 0 for no effect and ±100 for the full control effect
# Chain of Phospholipid hydroperoxide glutathione peroxidase GPX4 (Homo sapiens) (P36969 whole entry, looked up): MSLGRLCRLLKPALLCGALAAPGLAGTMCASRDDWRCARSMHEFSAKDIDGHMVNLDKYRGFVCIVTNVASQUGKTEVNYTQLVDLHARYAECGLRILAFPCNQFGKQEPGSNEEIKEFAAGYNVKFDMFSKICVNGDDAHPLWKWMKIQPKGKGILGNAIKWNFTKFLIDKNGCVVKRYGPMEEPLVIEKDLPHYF
# Summary of the method: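 NADPH consumption followed by fluorescence at 340/450 nm, t=0 and after 15 min at room temperature. Reaction started with cumene hydroperoxide (0.5 mM final) after 30 min compound–GPX4 preincubation; final 200 nM GPX4, 100 nM GR, 1 mM GSH, 0.5 mM NADPH.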
# [8] = qHTS drug screen for cell cycle checkpoint inhibitors in PARPi-resistant BRCA-mutant ovarian cancer cell lines. (AID 1963452; calls by dose curve); conditions: PEO1/OlaR viability, CellTiter-Glo luminescence, 96 h, stronger effect = lower value
# Summary of the method: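 PEO1, PEO4 and PEO1/OlaR ovarian cancer cells, 600 per well, exposed 96 h at 37C to a dilution series. Viability read by CellTiter-Glo luminescence, normalized to DMSO and empty wells; activity summarized as Z-AUC.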
# [9] = NCATS anti-infectives library activity on HEK293 viability as a counter-qHTS vs the C. elegans viability qHTS (AID 1745854); also: % is scaled to controls: 0 for no effect and ±100 for the full control effect
# Summary of the method: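 Cytotoxicity counter-screen to a worm viability qHTS: CellTiter-Glo luminescence read 10 min after reagent addition. Compounds (final up to 41.7 uM, a 1:5 dilution series) incubated 24 hr at 37C with 1,500 HEK293 cells per well; digitonin control.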
# [10] = NCATS anti-infectives library activity on the primary C. elegans qHTS viability assay (AID 1745855; calls by dose curve)
# Summary of the method: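 GFP read-out by 488 nm laser cytometry at day 0, 3 and 7, gated on object perimeter, area and peak intensity, scored viability of PE254-GFP-FLuc worms exposed to compound in S medium with bacterial capsules at 21 °C.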
# [11] = molecular target: Tyrosine-protein kinase Yes (Homo sapiens) (UniProt P07947); test: qHTS for small molecule inhibitors of Yes1 kinase: Primary Screen (AID 686947);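 also: plate controls were DMSO with enzyme for no effect and no-enzyme DMSO wells for full effect; nearly all actives have a fitted effect of over 60% in size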
# Chain of Tyrosine-protein kinase Yes (Homo sapiens) (P07947 whole entry, looked up): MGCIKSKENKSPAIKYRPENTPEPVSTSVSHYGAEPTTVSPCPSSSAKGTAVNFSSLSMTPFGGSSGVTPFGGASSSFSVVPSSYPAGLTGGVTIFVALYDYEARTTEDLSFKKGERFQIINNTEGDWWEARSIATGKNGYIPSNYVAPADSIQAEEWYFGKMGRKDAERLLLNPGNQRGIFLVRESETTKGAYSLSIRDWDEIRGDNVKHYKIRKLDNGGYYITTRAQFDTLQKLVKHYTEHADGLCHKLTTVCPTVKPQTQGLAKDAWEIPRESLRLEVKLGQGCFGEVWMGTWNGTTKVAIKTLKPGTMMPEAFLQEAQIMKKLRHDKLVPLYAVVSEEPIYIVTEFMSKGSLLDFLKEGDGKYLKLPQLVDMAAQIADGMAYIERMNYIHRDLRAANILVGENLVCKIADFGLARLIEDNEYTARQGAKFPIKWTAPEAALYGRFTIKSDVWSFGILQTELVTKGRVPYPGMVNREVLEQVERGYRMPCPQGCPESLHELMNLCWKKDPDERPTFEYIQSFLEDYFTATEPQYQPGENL
# Summary of the method: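 ADP-Glo luminescence reports ADP formed by 4 nM Yes1 phosphorylating poly(E4Y) (0.3 mg/mL) with 0.1 mM ATP for 60 min at room temperature, following 20 min compound preincubation; normalised between DMSO wells with and without enzyme.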
# [12] = qHTS for small molecule inhibitors of Yes1 kinase: Counter Assay (AID 686950);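 also: no kinase present so only ADP-Glo detection of a fixed ADP amount is tested; luminescence from ADP-Glo reporting ADP in a fixed ATP and ADP mixture; 0% = DMSO wells with ATP plus ADP and -100% = ATP-only wells without ADP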
# Summary of the method: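 ADP-Glo luminescence read after a 60 min room-temperature incubation of compound with an ATP/ADP mix (0.08 mM/0.02 mM) and no kinase, following a 20 min compound preincubation. Signal scaled between ATP+ADP (max) and 0.1 mM ATP-only (min) wells; Tris pH 7.5, Mg2+, DTT.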
# [13] = molecular target: Catechol O-methyltransferase (Homo sapiens) (UniProt P21964); test: Confirmatory Screen for Target Class Profiling of Small Molecule Inhibitors of Methyltransferases (AID 1745852; calls by dose curve; also: potency is read from the fitted curve at half-maximal effect); conditions: MTase-Glo luminescence, SAH detection, recombinant enzyme; measured here: COMT max response; stronger effect = lower value
# Chain of Catechol O-methyltransferase (Homo sapiens) (P21964 whole entry, looked up): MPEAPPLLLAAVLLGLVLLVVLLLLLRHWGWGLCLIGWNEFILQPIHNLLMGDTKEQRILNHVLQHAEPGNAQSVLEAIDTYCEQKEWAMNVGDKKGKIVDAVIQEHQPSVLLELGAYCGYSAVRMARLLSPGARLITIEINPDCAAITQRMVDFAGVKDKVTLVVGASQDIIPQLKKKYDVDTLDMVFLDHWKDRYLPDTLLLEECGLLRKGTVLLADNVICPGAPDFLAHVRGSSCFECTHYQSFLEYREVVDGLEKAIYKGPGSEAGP
# [14] = molecular target: Guanidinoacetate N-methyltransferase (Homo sapiens) (UniProt Q14353); test: as above; conditions: MTase-Glo luminescence, SAH detection, recombinant enzyme; activity change, negative = inhibition: at 57.3 µM (top of the series) unless noted
# [15] = molecular target: Nicotinamide N-methyltransferase (Homo sapiens) (UniProt P40261); test: as above; conditions: MTase-Glo luminescence, SAH detection, recombinant enzyme; measured here: NNMT max response; stronger effect = lower value
# Chain of Nicotinamide N-methyltransferase (Homo sapiens) (P40261 whole entry, looked up): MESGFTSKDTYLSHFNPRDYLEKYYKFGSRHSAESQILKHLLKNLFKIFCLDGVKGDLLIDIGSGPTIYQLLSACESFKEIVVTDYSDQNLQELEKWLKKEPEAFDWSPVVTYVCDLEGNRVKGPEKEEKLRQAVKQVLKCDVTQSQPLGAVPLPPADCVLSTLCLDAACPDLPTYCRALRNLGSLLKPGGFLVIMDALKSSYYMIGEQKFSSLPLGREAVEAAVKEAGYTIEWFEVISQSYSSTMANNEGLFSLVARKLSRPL
# [16] = molecular target: Phenylethanolamine N-methyltransferase (Homo sapiens) (UniProt P11086); test: as above; conditions: MTase-Glo luminescence, SAH detection, recombinant enzyme; measured here: PNMT max response; stronger effect = lower value
# Chain of Phenylethanolamine N-methyltransferase (Homo sapiens) (P11086 whole entry, looked up): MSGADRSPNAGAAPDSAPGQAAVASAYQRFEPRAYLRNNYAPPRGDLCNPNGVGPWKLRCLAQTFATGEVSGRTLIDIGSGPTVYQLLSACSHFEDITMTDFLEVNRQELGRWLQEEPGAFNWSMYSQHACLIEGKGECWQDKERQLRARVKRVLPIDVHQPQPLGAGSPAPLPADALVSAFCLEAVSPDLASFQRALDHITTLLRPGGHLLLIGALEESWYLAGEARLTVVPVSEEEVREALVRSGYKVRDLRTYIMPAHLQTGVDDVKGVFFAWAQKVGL
# [17] = measured here: PEO1 parental Z-AUC
smiles,measurement,setting,value
COc1c/c(=C2\C=c3ccccc3=N2)[nH]/c1=C/c1[nH]c(C)cc1C,Potency,[1],35 µM (active)
same,Potency,[2],inactive
O=C1NC(=O)/C(=C/c2ccc(-c3ccc(F)cc3)o2)S1,Potency,[3],inactive
COc1cc2c(NC3CCN(C(C)C)CC3)nc(N3CCCCC3)nc2cc1OCCCN1CCCCC1,Potency,[1],38.8 µM (active)
O=C(Nc1noc2ccccc12)c1c(F)cccc1F,Potency,[1],inactive
Clc1ccc(-c2noc3ncnc(NC4CCCCC4)c23)cc1,Potency,[1],15.8 µM (active)
O=C1NC(=O)/C(=C\c2ccc(-c3ccc(F)cc3O)o2)S1,Potency,[3],13 µM (active)
same,Potency,[4],11.6 µM (active)
O=c1cc(-c2ccccc2)oc2ccc(O)cc12,Potency,[1],20 µM (active)
same,Potency,[3],18.4 µM (active)
same,Potency,[2],inactive
Cc1ccc(S(=O)(=O)Nc2cnccc2C(=O)Nc2nc(-c3cccc(C)c3)cs2)cc1,outcome,[5],inactive
same,Potency,[6],1.37 µM (active)
same,Potency,[1],17.3 µM (active)
O=C(Nc1noc2ccccc12)c1ccc(F)cc1,Potency,[1],39.8 µM (active)
Cc1c(O)cccc1C(=O)NC(CSc1ccccc1)C(O)CN1CC2CCCCC2CC1C(=O)NC(C)(C)C (centres undefined),Potency,[3],23.5 µM (active)
same,Potency,[4],20.9 µM (active)
O=C(Nc1nc2c(s1)CCCC2)c1ccccc1F,Potency,[1],39.8 µM (active)
Oc1cccc(Nc2cc(-c3ccccc3)ncn2)c1,Potency,[1],39.8 µM (active)
CCOC(=O)CCNc1cc(N2CCc3ccccc3CC2)nc(-c2ccccn2)n1,Potency,[3],2.35 µM (active)
same,Potency,[4],2.63 µM (active)
same,Potency,[2],inactive
same,Potency,[7],inactive
same,Z-AUC,[8],0.71 (inactive)
same,Z-AUC,[8]; [17],0.271
same,Z-AUC,[8]; measured here: PEO4 Z-AUC,-0.212
CC[C@H](NC(=O)[C@H](C)NC)C(=O)N1C[C@@H](O)C[C@H]1Cc1c(-c2[nH]c3cc(F)ccc3c2C[C@@H]2C[C@H](O)CN2C(=O)[C@H](CC)NC(=O)[C@H](C)NC)[nH]c2cc(F)ccc12,Potency,[3],5.25 µM (active)
same,Potency,[4],18.6 µM (active)
same,outcome,[9],inactive
same,Z-AUC,[8],1.52 (inactive)
same,Z-AUC,[8]; [17],1.38
same,Z-AUC,[8]; measured here: PEO4 Z-AUC,0.68
Cc1ccc([C@@H]2O[C@H](CO)[C@@H](O)[C@H](O)[C@H]2O)cc1Cc1ccc(-c2ccc(F)cc2)s1,Potency,[3],23.5 µM (active)
same,Potency,[4],20.9 µM (active)
same,Potency,[2],inactive
same,Potency,[7],inactive
same,Z-AUC,[8],-0.931 (inactive)
same,Z-AUC,[8]; [17],-1.18
same,Z-AUC,[8]; measured here: PEO4 Z-AUC,-1.2
O=C(/C=C/c1ccc2ccccc2n1)c1ccncc1,Potency,[3],3.66 µM (active)
same,Potency,[4],4.11 µM (active)
same,Potency,[2],inactive
C=CC(=O)N[C@H]1CN(c2nc(Nc3cn(C)nc3OC)c3ncn(C)c3n2)C[C@@H]1F,Potency,[3],14.8 µM (active)
same,Potency,[4],20.9 µM (active)
same,Potency,[2],inactive
same,Potency,[7],inactive
O=Nc1c(-c2c(O)[nH]c3ccc(F)cc23)[nH]c2ccccc12,Potency,[3],1.84 µM (active)
same,Potency,[4],2.06 µM (active)
same,Potency,[2],inactive
CN[C@H]1CN(c2ccc3c(=O)c(C(=O)O)cn(-c4nccs4)c3n2)C[C@@H]1OC,Potency,[3],0.135 µM (active)
same,Potency,[4],0.0762 µM (active)
same,Potency,[2],inactive
same,Potency,[7],inactive
Nc1ccc(F)cc1NC(=O)c1ccc(CNC(=O)/C=C/c2cccnc2)cc1,Potency,[3],1.05 µM (active)
same,Potency,[4],1.18 µM (active)
same,outcome,[9],inactive
same,Potency,[10],inactive
same,Potency,[2],inactive
same,Potency,[7],inactive
same,Z-AUC,[8],-1.13 (inactive)
same,Z-AUC,[8]; [17],-0.9
same,Z-AUC,[8]; measured here: PEO4 Z-AUC,-0.779
c1ccc(-c2cc(CCC3CCNCC3)c3ccccc3n2)cc1,Potency,[3],16.6 µM (active)
same,Potency,[4],13.2 µM (active)
same,Potency,[2],inactive
same,Potency,[7],inactive
same,Z-AUC,[8],-0.417 (inactive)
same,Z-AUC,[8]; [17],0.0933
same,Z-AUC,[8]; measured here: PEO4 Z-AUC,0.16
Cc1cc(OCCCc2c3n(c4c(-c5c(C)nn(C)c5C)c(Cl)ccc24)[C@H](C)CN(c2cn(C)c4ccc(C(=O)O)cc24)C3=O)cc(C)c1Cl,Potency,[3],4.68 µM (active)
same,Potency,[4],2.09 µM (active)
same,Potency,[2],inactive
same,Potency,[7],3.21 µM (active)
same,Z-AUC,[8],1.46 (inactive)
same,Z-AUC,[8]; [17],0.906
same,Z-AUC,[8]; measured here: PEO4 Z-AUC,1.25
COc1cc(Nc2cnc(C#N)c(O[C@H](C)CN(C)C)n2)ncc1-c1cnn(C)c1,Potency,[3],0.148 µM (active)
same,Potency,[4],0.833 µM (active)
same,Potency,[2],inactive
same,Potency,[7],inactive
C/C=C/C[C@@H](C)C(=O)[C@H]1C(=O)N[C@@H](C(C)C)C(=O)N(C)CC(=O)N(C)[C@@H](CC(C)C)C(=O)N[C@@H](C(C)C)C(=O)N(C)[C@@H](CC(C)C)C(=O)N[C@@H](C)C(=O)N[C@H](C)C(=O)N(C)[C@@H](CC(C)C)C(=O)N(C)[C@@H](CC(C)C)C(=O)N(C)[C@@H](C(C)C)C(=O)N1C,Potency,[3],inactive
same,Potency,[4],inactive
same,Potency,[2],inactive
same,Potency,[7],inactive
[N-]=[N+]=N[C@]1(CO)O[C@@H](n2ccc(N)nc2=O)[C@@H](O)[C@@H]1O,Potency,[3],5.17 µM (active)
same,Potency,[4],3.66 µM (active)
same,outcome,[9],inactive
O=C(c1ccc(Nc2nc(C3CC3)cn3c(-c4cn[nH]c4)cnc23)c(F)c1)N1CCOCC1,Potency,[3],9.34 µM (active)
same,Potency,[4],9.34 µM (active)
same,Potency,[2],inactive
same,Potency,[7],inactive
same,Z-AUC,[8],0.98 (inactive)
same,Z-AUC,[8]; [17],0.912
same,Z-AUC,[8]; measured here: PEO4 Z-AUC,1.07
Nc1nonc1-c1nc2cnccc2n1C1CCCCC1,outcome,[11],inactive
same,outcome,[12],inactive
same,Potency,[3],5.17 µM (active)
same,Potency,[4],2.91 µM (active)
same,activity,[13],-23.3%
same,Potency,[14],27.1 µM (active)
same,activity,[15],-44.1%
same,activity,[16],-20.9%
same,Potency,[2],inactive
Nc1nc(Nc2ccc3c(c2)CC[C@@H](N2CCCC2)CC3)nn1-c1cc2c(nn1)-c1ccccc1CCC2,Potency,[3],2.63 µM (active)
same,Potency,[4],3.32 µM (active)
same,activity,[13],-19.2%
same,Potency,[14],24.1 µM (active)
same,activity,[15],-19.6%
same,activity,[16],-24%
same,Potency,[2],inactive
same,Potency,[7],inactive
same,Z-AUC,[8],0.211 (inactive)
same,Z-AUC,[8]; [17],-0.494
same,Z-AUC,[8]; measured here: PEO4 Z-AUC,-0.517
